Test systems include DU-145 prostate; K-562 leukemia; MDA-MB-231 breast; RXF 393 renal; SF-268 CNS; SF-295 CNS; SF-539 CNS; UACC-257 melanoma; M14 melanoma; HCT-15 colon; HT29 colon; SNB-75 CNS; SNB-19 CNS; U251 CNS; PC-3 prostate; SK-MEL-5 melanoma; UACC-62 melanoma; LOX IMVI melanoma; SK-MEL-28 melanoma.
Assay in all cases: NCI-60 one-dose screen, 48 h (100 = growth as untreated, 0 = no growth, -100 = all killed)
What all share (conditions): 10 µM

Molecules are shown by their SMILES. Compounds without any hit were thinned out: in the full panel of roughly 83,000, 20% have a hit.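 Single-concentration screen, 48 h exposure, 96-well plates. Endpoint: percent growth. Below 10 = active.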 Unmarked numbers belong to inactive results. Active and inactive are the calls of the source.

Regarding `COc1cc(/C=C2\C(=O)Nc3cc(C)c(O)cc32)cc(OC)c1OC`, the growth in the assay on DU-145 prostate is 44.6%; with K-562 leukemia, 15.1%; with MDA-MB-231 breast it was 39.6%; in the assay on RXF 393 renal, 23.5%; in the assay on SF-268 CNS it was 60.6%; in the assay on SF-295 CNS, 43.3%. The growth in the assay on SF-539 CNS is 71.3%; in the assay on UACC-257 melanoma, -11.1% (active); in the assay on M14 melanoma, 65.9%; in the assay on HCT-15 colon it was 33.7%; in the assay with HT29 colon, 22.4%; in the assay with SNB-75 CNS, 55.1%. Moreover, the growth is 71.6% in the assay with SNB-19 CNS; 44.5% with U251 CNS; 33.5% in the assay on PC-3 prostate; 47% in the assay with SK-MEL-5 melanoma; 57.9% with UACC-62 melanoma; 45.7% with LOX IMVI melanoma. The growth in the assay with SK-MEL-28 melanoma is 73.2%.

On to `COc1cc([C@@H]2c3cc4c(cc3[C@H](SC(=N)N)[C@H]3COC(=O)[C@H]23)OCO4)cc(OC)c1OC`, for which the growth with DU-145 prostate is 6.78% (active); with K-562 leukemia it was 13.8%; in the assay with MDA-MB-231 breast, -5.46% (active); with RXF 393 renal it was 27.1%; in the assay with SF-268 CNS it was 30.3%; in the assay on SF-295 CNS, -20.4% (active). The growth in the assay with SF-539 CNS is -22.5% (active); in the assay on UACC-257 melanoma it was 57.1%; in the assay with M14 melanoma, 16.9%; in the assay on HCT-15 colon, 11.8%; in the assay on HT29 colon, 8.38% (active); in the assay on SNB-75 CNS, 30.1%. For the same compound, the growth with SNB-19 CNS was 37.4%; with U251 CNS, 23.2%; in the assay with PC-3 prostate, 19.5%; in the assay with SK-MEL-5 melanoma, -29.6% (active); with UACC-62 melanoma, 62.2%; in the assay with LOX IMVI melanoma, 16.5%. Also, in the assay on SK-MEL-28 melanoma, the growth was 63.7%.

As to `CCOC(=O)c1cc2c(n1Cc1cc(OC)cc(OC)c1)-c1oncc1CC2`, the growth is 13.8% in the assay on DU-145 prostate; 16.7% with K-562 leukemia; 30.4% with MDA-MB-231 breast; 18.7% in the assay on RXF 393 renal; 50.5% in the assay with SF-268 CNS; -4.53% (active) in the assay on SF-295 CNS. For the same compound, the growth in the assay on SF-539 CNS was -7.41% (active); with UACC-257 melanoma it was 60.5%; in the assay on M14 melanoma, 1.54% (active); with HCT-15 colon, 21.9%; in the assay on HT29 colon it was 5.66% (active); with SNB-75 CNS it was -0.349% (active). Further, the growth was 38.7% in the assay with SNB-19 CNS; 23.5% in the assay with U251 CNS; 27.4% in the assay with PC-3 prostate; 24.6% in the assay on SK-MEL-5 melanoma; 40.3% in the assay on UACC-62 melanoma; 49.5% in the assay on LOX IMVI melanoma. For the same compound, the growth in the assay on SK-MEL-28 melanoma was 33.8%.

For `Cn1cnc([N+](=O)[O-])c1Sc1nnc(-c2ccccc2)c(-c2ccccc2)n1`, the growth is 81.9% with DU-145 prostate; 51% in the assay with K-562 leukemia; 102% in the assay with MDA-MB-231 breast; 85.1% with SF-268 CNS; 87.7% in the assay on SF-295 CNS; 111% with SF-539 CNS. In addition, the growth with UACC-257 melanoma is 79.9%; with M14 melanoma, 76.9%; with HCT-15 colon it was 56%; in the assay on HT29 colon it was 74.8%; with SNB-75 CNS, 100%; with SNB-19 CNS it was 109%. In addition, the growth is 77.7% in the assay with U251 CNS; 95.5% with PC-3 prostate; 106% in the assay with SK-MEL-5 melanoma; 64.3% in the assay on UACC-62 melanoma; 67.8% in the assay on LOX IMVI melanoma; 76% in the assay with SK-MEL-28 melanoma.

For `Nc1cc2c(cc1Cl)-c1ccc(Cl)cc1C2=O`, the growth in the assay on DU-145 prostate was 105%; in the assay on K-562 leukemia it was 89.9%; in the assay on MDA-MB-231 breast it was 82.5%; in the assay on RXF 393 renal, 131%; in the assay with SF-268 CNS, 93.8%; with SF-295 CNS, 115%. Further, the growth was 78.2% in the assay on SF-539 CNS; 103% with UACC-257 melanoma; 104% in the assay with M14 melanoma; 99.7% in the assay with HCT-15 colon; 89.7% in the assay with SNB-75 CNS; 98.7% with SNB-19 CNS. Besides, the growth in the assay on U251 CNS was 91.1%; with PC-3 prostate it was 94.2%; in the assay on SK-MEL-5 melanoma, 108%; in the assay with UACC-62 melanoma, 95.7%; with LOX IMVI melanoma, 95.1%; in the assay with SK-MEL-28 melanoma, 109%.

For `COc1ccc(-c2n/c(=C\c3c(O)[nH]c4ccccc34)cc3c2=Nc2ccccc2-3)cc1`, the growth was 19.1% in the assay with DU-145 prostate; -8.09% (active) in the assay with K-562 leukemia; 30.6% with MDA-MB-231 breast; 44.8% with RXF 393 renal; 5.04% (active) with SF-268 CNS; 38.5% in the assay on SF-295 CNS. The growth with SF-539 CNS is 82.6%; with UACC-257 melanoma, 91.8%; in the assay with M14 melanoma it was 3.99% (active); with HCT-15 colon, 1.23% (active); with HT29 colon, -37.1% (active); in the assay on SNB-75 CNS it was 66.1%. Besides, the growth is 63.1% in the assay with SNB-19 CNS; -61.4% (active) in the assay with U251 CNS; 43.3% with PC-3 prostate; 70% in the assay with SK-MEL-5 melanoma; 87.3% in the assay on UACC-62 melanoma; 2.48% (active) in the assay on LOX IMVI melanoma. The growth in the assay with SK-MEL-28 melanoma was -25.6% (active).

Take `CCOC(=O)c1c(O)c2cc(-c3ccccc3)nc(OCC)c2c(=O)n1C`: the growth in the assay with DU-145 prostate was 107%; in the assay on K-562 leukemia, 97.1%; in the assay on MDA-MB-231 breast, 95.9%; in the assay on RXF 393 renal, -0.249% (active); in the assay with SF-268 CNS, 94.3%; in the assay on SF-295 CNS, 95.6%. Also, the growth in the assay on SF-539 CNS is 94.6%; in the assay on UACC-257 melanoma, 54.9%; with M14 melanoma, 87.8%; in the assay with HCT-15 colon, 82.7%; in the assay with SNB-75 CNS, 95.6%; with SNB-19 CNS, 91.5%. The growth in the assay with U251 CNS is 97.3%; in the assay on PC-3 prostate it was 14.3%; in the assay with SK-MEL-5 melanoma it was 86.7%; in the assay on UACC-62 melanoma, 99.9%; with LOX IMVI melanoma, 98.7%; with SK-MEL-28 melanoma, 84.8%.

`COc1cc(C2c3cc4c(cc3C(O)C(CO)C2CO)OCO4)cc(OC)c1OC` (stereo unspecified): the growth with DU-145 prostate was 0.809% (active); with K-562 leukemia, 11.3%; with MDA-MB-231 breast, 41.2%; in the assay with RXF 393 renal, -6.08% (active); with SF-268 CNS, 35.9%; with SF-295 CNS, -42.8% (active). Further, the growth in the assay on SF-539 CNS is -16.4% (active); in the assay on UACC-257 melanoma it was 62%; with M14 melanoma, 22.5%; with HCT-15 colon, 61.2%; with SNB-75 CNS, -4.31% (active); with SNB-19 CNS, 35.8%. Moreover, the growth in the assay with U251 CNS was 22.3%; with PC-3 prostate it was 25.3%; in the assay with SK-MEL-5 melanoma, 11.1%; in the assay with UACC-62 melanoma, 40.8%; in the assay on LOX IMVI melanoma, 43.8%; with SK-MEL-28 melanoma, 44.1%.

For the compound `CC1(C)Cc2c(cn(Cc3ccccc3)c2-c2ccccc2)-c2oncc21`, the growth in the assay with DU-145 prostate is 103%; with K-562 leukemia, 74.7%; in the assay with MDA-MB-231 breast it was 104%; in the assay on RXF 393 renal it was 98%; with SF-268 CNS it was 107%; in the assay on SF-295 CNS it was 99.5%. Moreover, the growth was 107% in the assay with SF-539 CNS; 101% with UACC-257 melanoma; 100% in the assay with M14 melanoma; 101% with HCT-15 colon; 79.6% in the assay with HT29 colon; 103% in the assay on SNB-75 CNS. Also, the growth in the assay on SNB-19 CNS was 110%; in the assay on U251 CNS, 88.9%; in the assay with SK-MEL-5 melanoma, 83.5%; in the assay on UACC-62 melanoma it was 86.7%; in the assay on LOX IMVI melanoma it was 90.2%; in the assay with SK-MEL-28 melanoma, 112%.
